Experimental data from ChEMBL document CHEMBL1157539, “Thousands of chemical starting points for antimalarial lead identification” (Nature, 2010).

What follows are compounds tested on Plasmodium falciparum (assay: GSK_TCMDC: Inhibition of Plasmodium falciparum 3D7 in whole red blood cells, using parasite LDH activity as an index of growth. Test compounds present at 2uM).
Assay type: functional

Inhibition, 96%:
CCOc1cc2ncnc(Nc3ccc(OCc4c(F)cccc4F)c(OC)c3)c2cc1OCC.Cl

Inhibition, 100%:
O=C(NCC1CCN(Cc2cccc(C(F)(F)F)c2)C1)c1cc(-c2cccc(C(F)(F)F)c2)cs1.O=C(O)C(F)(F)F (stereo not given)
CC(C)NCc1ccc(-c2cccc(-c3nc4cc(F)ccc4[nH]3)c2)cc1.O=C(O)C(F)(F)F
Cn1cncc1C(=O)Nc1cccc(-c2ccc(-c3nc4cc(F)ccc4[nH]3)cc2)c1
O=C(Nc1ccc(-c2ccccc2)s1)N[C@H]1CCN(Cc2ccc(OCCCN3CCCCC3)cc2)C1
Cl.N=C(N)NN=C1C=Cc2cccc3cccc1c23
CCCCC(=O)Nc1nonc1-c1ccc(OCC)c(OCC)c1
O=S(=O)(Nc1ccc(CCN2CCC(N3CCCCC3)CC2)cc1)c1cccc2cccnc12
Cc1cccc2nc(-c3cccc(-c4ccc(CNCCc5ccncc5)cc4)c3)[nH]c12.O=C(O)C(F)(F)F
Nc1cccc(CNCc2ccc(-c3ccc(-c4nc5cc(C(F)(F)F)ccc5[nH]4)s3)cc2)c1.O=C(O)C(F)(F)F
CCCCNc1cc(NCCCC)c2c(n1)[nH]c1ccccc12
O=C(Nc1ccc(-c2csc3nccn23)cc1)c1ccc(Cl)cc1
CC(C)(C)c1ccc(CN2CCCCC(NC(=O)c3cc(-c4ccccc4F)cs3)C2)cc1.O=C(O)C(F)(F)F (stereo not given)

Inhibition, 80%:
CCC(O)c1ccc(Br)cc1NC(=O)c1cccc(Cl)c1 (stereo not given)

Inhibition, 91%:
O=C(O)C(F)(F)F.c1ccc(CCNCc2ccc(-c3cccc(CNc4ccc5ncccc5c4)c3)cc2)cc1

Inhibition, 86%:
Nc1c(Cl)cc(C(O)CNCCCCCCOCCc2ccc(CO)s2)cc1Cl.O=C(O)/C=C/C(=O)O (stereo not given)

Inhibition, 99%:
CCC(Nc1noc(-c2c(-c3ccccc3)noc2C)n1)c1ccccc1 (stereo not given)
Cc1c(C)c2c(c(C)c1O)CC[C@](C)(C(=O)N1CCC(CCN3CCC(c4c[nH]c5ccccc45)CC3)CC1)O2
COc1ccc(-c2onc(C(F)(F)F)c2-c2ccc(Br)cc2)c(O)c1

Inhibition, 88%:
Cc1nc2ccccc2c(O)c1[N+](=O)[O-]
CCC(C)c1ccc(-n2c(Nc3ccccc3)nc3cc(S(N)(=O)=O)ccc32)cc1 (stereo not given)

Inhibition, 89%:
CCCCCCCN1CC[C@@H](CCCc2ccnc3ccc(OCCN4CCOCC4)cc23)[C@@H](CC)C1.O=C(O)C(=O)O

Inhibition, 94%:
Br.CCC(CCON1C(N)=NC(N)=NC1(C)C)c1ccc(Cl)c(Cl)c1 (stereo not given)
CC(C)(C)c1ccc(CNC(=O)c2cc(CNC3CCC(N)CC3)ccc2O)cc1 (stereo not given)

Inhibition, 97%:
COc1cc2nc(NCc3nc4ccccc4[nH]3)nc(N)c2cc1OC.Cl
CCCc1ccccc1OCC(O)CN(C1CCCC1)C1CCCC1.Cl (stereo not given)

Inhibition, 98%:
CC1(C)NC(N)=NC(=N)N1OCc1cc(Cl)c(Cl)cc1CON1C(=N)N=C(N)NC1(C)C
COc1cccc(NC(=O)Nc2cc(-c3ccc4[nH]ncc4c3)cc3c2CNC3=O)c1
CCc1c[nH]c2c(N(c3ccccc3)S(C)(=O)=O)cc(C(=O)N[C@@H](Cc3ccccc3)[C@H](O)CNC(C)(C)CCCC(C)C)cc12.O=CO
CCCN(CCC)CCCNc1ccc(C(=O)Nc2ccc(C(C)C)cc2)cc1[N+](=O)[O-]

Inhibition, 93%:
CCn1c(Sc2ccc([N+](=O)[O-])c(C#N)c2)nnc1-c1ccc(Cl)cc1
CCOC(=O)c1c(CN(CC)CC)n(-c2ccccc2)c2cc(Br)c(O)cc12
O=C(Nc1cccc(-c2cccc(CN3CCCC3)c2)c1)c1ccc(Cl)cc1.O=C(O)C(F)(F)F
Cn1cnc(CCNC(=O)c2ccc(-c3cccc(-c4nc5ccccc5[nH]4)c3)cc2)c1

Inhibition, 95%:
CCC(C)NC(=O)CN1CN(c2ccccc2)C2(CCN(C(=O)c3ccc4ccccc4c3)CC2)C1=O (stereo not given)
CN(c1ncc(-c2cccc(CNCc3ccccc3O)c2)cn1)C1CCCCC1
COc1ccccc1CCNc1ncnc2c1[nH]c1ccc(F)cc12
O=C(NC1c2ccccc2Oc2ccccc21)c1ccccc1O
COc1ccc(C(=O)NC(Nc2ccc([N+](=O)[O-])cc2)C(Cl)(Cl)Cl)cc1 (stereo not given)
CC(Oc1ccc(C(=O)c2ccc(F)cc2)cc1)C(=O)N1CCc2ccccc21 (stereo not given)
